Laboratory results from PubChem BioAssay AID1159580 (chemical genetic matrix, 2015).
Out of some 5,500 compounds screened, about 2,000 (36%) were called active. Not shown: some 18% with an inconclusive outcome. This is one part of the list. Unmarked numbers belong to inactive results. Cut-off read from the data, not from the text of the source: active = normalized growth mostly below about 0.91 (no sharp cut-off); inconclusive = no clear call, values can overlap the other calls; inactive = mostly above about 0.92.

Experiment: chemical genetic growth profiling, strain panel (AID 1159580);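 note: tested at 20 µM; growth read once vehicle control cultures reached saturation at 30 °C; 1 = growth at the plate median or of vehicle wells; lower values mean less growth of the strain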
Conditions: growth OD

COC(=O)/C(=C1\OC(=O)C(c2ccccc2)=C1O)c1ccccc1
normalized growth (S. cerevisiae deletion strains, locus YJL187C, strain SWE1, active compounds read low): 0.98 | normalized growth (S. cerevisiae deletion strains, locus YJR043C, strain POL32, active compounds read low): 1.02 | normalized growth (S. cerevisiae deletion strains, locus YJR066W, strain TOR1, active compounds read low): 0.902 | normalized growth (S. cerevisiae deletion strains, locus YKL009W, strain mrt4, active compounds read low): 1.01 | normalized growth (S. cerevisiae deletion strains, locus YKL068W, active compounds read low): 0.965 | normalized growth (S. cerevisiae deletion strains, locus YKL085W, strain MDH1 (second series), active compounds read low): 0.965 | normalized growth (S. cerevisiae deletion strains, locus YKL085W, strain MDH1, active compounds read low): 0.965 | normalized growth (S. cerevisiae deletion strains, locus YKL160W, strain elf1, active compounds read low): 0.969 | normalized growth (S. cerevisiae deletion strains, locus YKR001C, strain vps1, active compounds read low): 1.03 | normalized growth (S. cerevisiae deletion strains, locus YKR026C, strain gcn3, active compounds read low): 0.935 | normalized growth (S. cerevisiae deletion strains, locus YKR091W, strain srl3, active compounds read low): 0.965 | normalized growth (S. cerevisiae deletion strains, locus YLL001W, strain dnm1, active compounds read low): 0.97 | normalized growth (S. cerevisiae deletion strains, locus YLL026W, active compounds read low): 0.974 | normalized growth (S. cerevisiae deletion strains, locus YLL041C, strain sdh2, active compounds read low): 0.956 | normalized growth (S. cerevisiae deletion strains, locus YLR027C, strain aat2, active compounds read low): 0.969 | normalized growth (S. cerevisiae deletion strains, locus YLR039C, strain RIC1, active compounds read low): 1.03 | normalized growth (S. cerevisiae deletion strains, locus YLR058C, strain SHM2, active compounds read low): 1.01 | normalized growth (S. cerevisiae deletion strains, locus YLR102C, strain apc9, active compounds read low): 0.988 | normalized growth (S. cerevisiae deletion strains, locus YLR113W, strain HOG1, active compounds read low): 0.827 (active) | normalized growth (S. cerevisiae deletion strains, locus YLR221C, strain rsa3, active compounds read low): 0.981 | normalized growth (S. cerevisiae deletion strains, locus YLR258W, strain gsy2, active compounds read low): 0.985 | normalized growth (S. cerevisiae deletion strains, locus YLR262C, strain YPT6 (second series), active compounds read low): 0.915 | normalized growth (S. cerevisiae deletion strains, locus YLR262C, strain YPT6, active compounds read low): 1 | normalized growth (S. cerevisiae deletion strains, locus YLR268W, strain sec22, active compounds read low): 1.03 | normalized growth (S. cerevisiae deletion strains, locus YLR320W, strain mms22, active compounds read low): 0.981 | normalized growth (S. cerevisiae deletion strains, locus YLR330W, strain CHS5, active compounds read low): 0.996 | normalized growth (S. cerevisiae deletion strains, locus YLR342W, strain FKS1 (second series), active compounds read low): 1 | normalized growth (S. cerevisiae deletion strains, locus YLR342W, strain FKS1, active compounds read low): 0.976 | normalized growth (S. cerevisiae deletion strains, locus YLR357W, strain rsc2, active compounds read low): 1.01 | normalized growth (S. cerevisiae deletion strains, locus YLR370C, strain arc18, active compounds read low): 0.97 | normalized growth (S. cerevisiae deletion strains, locus YLR371W, strain rom2, active compounds read low): 1 | normalized growth (S. cerevisiae deletion strains, locus YLR384C, strain iki3, active compounds read low): 0.982 | normalized growth (S. cerevisiae deletion strains, locus YLR418C, strain cdc73, active compounds read low): 0.996 | normalized growth (S. cerevisiae deletion strains, locus YML016C, strain PPZ1, active compounds read low): 1.01 | normalized growth (S. cerevisiae deletion strains, locus YML032C, strain rad52, active compounds read low): 0.987 | normalized growth (S. cerevisiae deletion strains, locus YML120C, strain ndi1, active compounds read low): 0.985 | normalized growth (S. cerevisiae deletion strains, locus YML124C, strain tub3, active compounds read low): 0.993 | normalized growth (S. cerevisiae deletion strains, locus YMR058W, strain fet3, active compounds read low): 0.981 | normalized growth (S. cerevisiae deletion strains, locus YMR078C, strain ctf18, active compounds read low): 1 | normalized growth (S. cerevisiae deletion strains, locus YMR125W, strain sto1, active compounds read low): 0.982 | normalized growth (S. cerevisiae deletion strains, locus YMR129W, active compounds read low): 0.965 | normalized growth (S. cerevisiae deletion strains, locus YMR205C, strain PFK2, active compounds read low): 0.965 | normalized growth (S. cerevisiae deletion strains, locus YMR223W, strain ubp8, active compounds read low): 0.98 | normalized growth (S. cerevisiae deletion strains, locus YMR231W, strain pep5, active compounds read low): 0.98 | normalized growth (S. cerevisiae deletion strains, locus YMR307W, strain GAS1, active compounds read low): 1.1 | normalized growth (S. cerevisiae deletion strains, locus YNL067W, strain RPL9B, active compounds read low): 1.03 | normalized growth (S. cerevisiae deletion strains, locus YNL071W, strain lat1, active compounds read low): 0.98 | normalized growth (S. cerevisiae deletion strains, locus YNL128W, strain TEP1, active compounds read low): 1.02 | normalized growth (S. cerevisiae deletion strains, locus YNL183C, strain NPR1, active compounds read low): 0.899 | normalized growth (S. cerevisiae deletion strains, locus YNL209W, strain ssb2, active compounds read low): 0.967 | normalized growth (S. cerevisiae deletion strains, locus YNL233W, strain BNI4, active compounds read low): 1.02 | normalized growth (S. cerevisiae deletion strains, locus YNL248C, strain rpa49, active compounds read low): 0.985 | normalized growth (S. cerevisiae deletion strains, locus YNL250W, strain rad50, active compounds read low): 0.998 | normalized growth (S. cerevisiae deletion strains, locus YNL271C, strain bni1, active compounds read low): 0.986 | normalized growth (S. cerevisiae deletion strains, locus YNL298W, strain CLA4, active compounds read low): 0.982 | normalized growth (S. cerevisiae deletion strains, locus YNL307C, strain MCK1, active compounds read low): 0.988 | normalized growth (S. cerevisiae deletion strains, locus YNL322C, strain KRE1 (second series), active compounds read low): 0.953 | normalized growth (S. cerevisiae deletion strains, locus YNR049C, strain mso1, active compounds read low): 0.959 | normalized growth (S. cerevisiae deletion strains, locus YNR052C, strain pop2, active compounds read low): 1.01 | normalized growth (S. cerevisiae deletion strains, locus YOL006C, strain TOP1, active compounds read low): 1.17 | normalized growth (S. cerevisiae deletion strains, locus YOL012C, strain htz1): 0.689 | normalized growth (S. cerevisiae deletion strains, locus YOL147C, strain pex11, active compounds read low): 0.99 | normalized growth (S. cerevisiae deletion strains, locus YOR001W, strain rrp6, active compounds read low): 0.974 | normalized growth (S. cerevisiae deletion strains, locus YOR061W, strain CKA2, active compounds read low): 0.999 | normalized growth (S. cerevisiae deletion strains, locus YOR069W, strain VPS5, active compounds read low): 0.995 | normalized growth (S. cerevisiae deletion strains, locus YOR070C, strain gyp1, active compounds read low): 0.976 | normalized growth (S. cerevisiae deletion strains, locus YOR080W, strain dia2, active compounds read low): 0.982 | normalized growth (S. cerevisiae deletion strains, locus YOR083W, strain WHI5, active compounds read low): 0.968 | normalized growth (S. cerevisiae deletion strains, locus YOR106W, strain vam3, active compounds read low): 1.01 | normalized growth (S. cerevisiae deletion strains, locus YOR136W, strain idh2, active compounds read low): 1 | normalized growth (S. cerevisiae deletion strains, locus YOR144C, strain elg1, active compounds read low): 0.984 | normalized growth (S. cerevisiae deletion strains, locus YOR184W, strain ser1, active compounds read low): 1.01 | normalized growth (S. cerevisiae deletion strains, locus YOR231W, strain MKK1, active compounds read low): 0.903 | normalized growth (S. cerevisiae deletion strains, locus YOR265W, strain rbl2, active compounds read low): 0.961 | normalized growth (S. cerevisiae deletion strains, locus YOR270C, strain vph1, active compounds read low): 0.974 | normalized growth (S. cerevisiae deletion strains, locus YOR290C, strain snf2, active compounds read low): 0.948 | normalized growth (S. cerevisiae deletion strains, locus YOR316C, strain cot1, active compounds read low): 0.981 | normalized growth (S. cerevisiae deletion strains, locus YPL051W, strain arl3, active compounds read low): 0.983 | normalized growth (S. cerevisiae deletion strains, locus YPL055C, strain LGE1, active compounds read low): 1.05 | normalized growth (S. cerevisiae deletion strains, locus YPL078C, strain atp4, active compounds read low): 0.972 | normalized growth (S. cerevisiae deletion strains, locus YPL106C, strain sse1, active compounds read low): 0.966 | normalized growth (S. cerevisiae deletion strains, locus YPL240C, strain hsp82, active compounds read low): 0.956 | normalized growth (S. cerevisiae deletion strains, locus YPL241C, strain CIN2, active compounds read low): 0.989 | normalized growth (S. cerevisiae deletion strains, locus YPL256C, strain CLN2, active compounds read low): 0.865 | normalized growth (S. cerevisiae deletion strains, locus YPR119W, strain clb2, active compounds read low): 0.99 | normalized growth (S. cerevisiae deletion strains, locus YPR141C, strain kar3, active compounds read low): 0.965 | normalized growth (S. cerevisiae deletion strains, locus YPR163C, strain tif3, active compounds read low): 0.997 | normalized growth (S. cerevisiae deletion strains, locus YPR167C, strain met16, active compounds read low): 0.983 | normalized growth (S. cerevisiae deletion strains, strain wtn01, active compounds read low): 1.01 | normalized growth (S. cerevisiae strains, strain wild type, active compounds read low): 0.992
